Measured values: PMC11102866, “Nucleosome-bound NR5A2 structure reveals pioneer factor mechanism by DNA minor groove anchor competition”
Where a chain is given by its changes, count along the chain named. Numbers in names are those of the source.

B1: 10 (nucleosome)
DNA 1: ATCCTGGAGAATTCAAGGCCAGAGGCCGCTCAATTGGTCGTAGACAGCTCTAGCACCGCTTAAACGCACGTACGCGCTGTCCCCCGCGTTTTAACCGCCAAGGGGATTACTCCCTAGTCTCCAGGCACGTGTCAGATATATACATCCTGTGAT
DNA 2: ATCACAGGATGTATATATCTGACACGTGCCTGGAGACTAGGGAGTAATCCCCTTGGCGGTTAAAACGCGGGGGACAGCGCGTACGTGCGTTTAAGCGGTGCTAGAGCTGTCTACGACCAATTGAGCGGCCTCTGGCCTTGAATTCTCCAGGAT
modifications: reconstituted with mouse histones H2A, H2B, H3.3 and H4
B2: 79 (nucleosome)
DNA 1: ATCCTGGAGAATCCCGGTGCCGAGGCCGCTCAATTGGTCGTAGACAGCTCTAGCACCGCTTAAACGCACGTACGCGCTGTCTCAAGGCCATTAACCGCCAAGGGGATTACTCCCTAGTCTCCAGGCACGTGTCAGATATATACATCCTGTGAT
DNA 2: ATCACAGGATGTATATATCTGACACGTGCCTGGAGACTAGGGAGTAATCCCCTTGGCGGTTAATGGCCTTGAGACAGCGCGTACGTGCGTTTAAGCGGTGCTAGAGCTGTCTACGACCAATTGAGCGGCCTCGGCACCGGGATTCTCCAGGAT
modifications: reconstituted with mouse histones H2A, H2B, H3.3 and H4
B3: 81 (nucleosome)
DNA 1: B2 DNA 1 with T82C, A84T, A85C, G86A, G87A, C88G, C89G, A90C, T91C, T92A
DNA 2: B2 DNA 2 with A62T, A63G, T64G, G65C, G66C, C67T, C68T, T69G, T70A, A72G
modifications: reconstituted with mouse histones H2A, H2B, H3.3 and H4
B4: 75 (nucleosome)
DNA 1: ATCCTGGAGAATCCCGGTGCCGAGGCCGCTCAATTGGTCGTAGACAGCTCTAGCACCGCTTAAACGCACGTACGCGCTCAAGGCCACGTTTTAACCGCCAAGGGGATTACTCCCTAGTCTCCAGGCACGTGTCAGATATATACATCCTGTGAT
DNA 2: ATCACAGGATGTATATATCTGACACGTGCCTGGAGACTAGGGAGTAATCCCCTTGGCGGTTAAAACGTGGCCTTGAGCGCGTACGTGCGTTTAAGCGGTGCTAGAGCTGTCTACGACCAATTGAGCGGCCTCGGCACCGGGATTCTCCAGGAT
modifications: reconstituted with mouse histones H2A, H2B, H3.3 and H4
B5: 80 (nucleosome)
DNA 1: B2 DNA 1 with T82C, C83T, A84C, G86A, C88G, A90C, T91A
DNA 2: B2 DNA 2 with A63T, T64G, G66C, C68T, T70G, G71A, A72G
modifications: reconstituted with mouse histones H2A, H2B, H3.3 and H4
B6: 77 (nucleosome)
DNA 1: B4 DNA 1 with C79G, A80T, A81C, G82A, G83A, C84G, C85G, A86C, G88A
DNA 2: B4 DNA 2 with C66T, T68G, G69C, G70C, C71T, C72T, T73G, T74A, G75C
modifications: reconstituted with mouse histones H2A, H2B, H3.3 and H4
B7: 76 (nucleosome)
DNA 1: B4 DNA 1 with C79T, A80C, G82A, C84G, A86C, C87A
DNA 2: B4 DNA 2 with G67T, T68G, G70C, C72T, T74G, G75A
modifications: reconstituted with mouse histones H2A, H2B, H3.3 and H4
B8: 78 (nucleosome)
DNA 1: B2 DNA 1 with C81T, T82C, C83A, A85G, G87C, C89A, A90T
DNA 2: B2 DNA 2 with T64A, G65T, C67G, T69C, G71T, A72G, G73A
modifications: reconstituted with mouse histones H2A, H2B, H3.3 and H4

Key:
[1] = biological target: NR5A2 wild type;histone octamer (Homo sapiens;, UniProt O00482;C0HKE1;Q6ZWY9;P84244;P62806 1-541;2-130;2-126;2-136;2-103, |); assay: SeEN-seq (EMSA of nucleosome library followed by sequencing); 0.8 uM human NR5A2; 20 mM Tris-HCl pH 7.5, 120 mM NaCl, 1 mM MgCl2, 10 uM ZnCl2, 1 mM DTT, 100 ug/ml BSA, room temperature, 30 min; 0.1 uM nucleosome library; high values mean tight binding
[2] = biological target: mouse Nr5a2 wild type;histone octamer (Mus musculus;, UniProt P45448;C0HKE1;Q6ZWY9;P84244;P62806 1-560;2-130;2-126;2-136;2-103, |); assay: SeEN-seq (EMSA of nucleosome library followed by sequencing); 1.2 uM mouse Nr5a2; 20 mM Tris-HCl pH 7.5, 120 mM NaCl, 1 mM MgCl2, 10 uM ZnCl2, 1 mM DTT, 100 ug/ml BSA, room temperature, 30 min; 0.1 uM nucleosome library; high values mean tight binding

Binder | binding signal [1] | binding signal [2]
B1 | 5.16 log2 enrichment (bound/unbound, relative to Widom 601) | 4.92 log2 enrichment (bound/unbound, relative to Widom 601)
B2 | 1.33 log2 enrichment (bound/unbound, relative to Widom 601) | 1.29 log2 enrichment (bound/unbound, relative to Widom 601)
B3 | 0.772 log2 enrichment (bound/unbound, relative to Widom 601) | 0.954 log2 enrichment (bound/unbound, relative to Widom 601)
B4 | 1.29 log2 enrichment (bound/unbound, relative to Widom 601) | 1.36 log2 enrichment (bound/unbound, relative to Widom 601)
B5 | 0.765 log2 enrichment (bound/unbound, relative to Widom 601) | 0.924 log2 enrichment (bound/unbound, relative to Widom 601)
B6 | 1.48 log2 enrichment (bound/unbound, relative to Widom 601) | 1.71 log2 enrichment (bound/unbound, relative to Widom 601)
B7 | 1.83 log2 enrichment (bound/unbound, relative to Widom 601) | 2.16 log2 enrichment (bound/unbound, relative to Widom 601)
B8 | 1.77 log2 enrichment (bound/unbound, relative to Widom 601) | 2.13 log2 enrichment (bound/unbound, relative to Widom 601)
